Our source for the growth values is PubChem BioAssay (NCI).

Holding throughout (assay): NCI-60 one-dose screen, 48 h (100 = growth as untreated, 0 = no growth, -100 = all killed)
Holding throughout (details): 10 µM unless noted

Assay [1] relates to DU-145 prostate.
In assay [2] the test system is K-562 leukemia.
For assay [3], the system named is MALME-3M melanoma.
The test system of assay [4] is MDA-MB-231 breast.
In assay [5] the test system is RXF 393 renal.
The test system of assay [6] is SF-268 CNS.
The test system of assay [7] is SF-295 CNS.
In assay [8] the test system is SF-539 CNS.
Assay [9] relates to UACC-257 melanoma.
Assay [10] concerns M14 melanoma.

About 83,000 compounds went through this panel and 20% of them were active in at least one assay; those are over-represented in the sample as a whole.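 Single-concentration screen, 48 h exposure, 96-well plates. Endpoint: percent growth. Below 10 = active.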 Unmarked numbers belong to inactive results. Activity calls are given as the source filed them.

For `CCOC(=O)CC1CSC(c2cccc(Cl)c2)=N1` (stereo not given), the growth in assay [1] is 111%; in assay [2], 92.9%; in [3], 108%; in assay [4], 105%; in assay [5], 106%; in assay [6], 101%. Besides, the growth in assay [7] was 102%; in assay [8], 114%; in assay [9], 99.1%; in assay [10], 101%.

Turning to `O=c1oc2c(Br)cc(Br)cc2cc1-c1cc(-c2ccc(-c3cc(-c4cc5cc(Br)cc(Br)c5oc4=O)nc(-c4cc5cc(Br)cc(Br)c5oc4=O)c3)cc2)cc(-c2cc3cc(Br)cc(Br)c3oc2=O)n1`, the growth in [1] is 112%; in assay [2], 97.9%; in [3] it was 92.6%; in [4], 93.7%; in assay [5] it was 119%; in assay [6] it was 105%. For the same compound, the growth in assay [7] was 106%; in assay [8] it was 107%; in assay [9], 109%; in assay [10], 107%.

In the case of `O=C(CCCOc1ccc(Br)cc1)Nc1ncc(Cc2ccc(F)cc2)s1`, the growth was 79.8% in assay [1]; 37.1% in [2]; 73.1% in assay [3]; 79.5% in assay [4]; 69.2% in [5]; 73% in assay [6]. For the same compound, the growth in [7] is 68.9%; in assay [8], 68.3%; in assay [9], 93.4%; in assay [10] it was 51%.

On to `CCOC(=O)CCCn1c(-c2ccccc2)cc(-c2ccccc2)c(C#N)c1=O`, for which the growth is 97.1% in assay [1]; 81.8% in [2]; 108% in assay [3]; 86.8% in [4]; 79.2% in assay [5]; 88.4% in assay [6]. Further, the growth in assay [7] is 69.2%; in assay [8] it was 81.5%; in assay [9] it was 90.5%; in assay [10], 86.8%.

In the case of `O=C1N=c2ccccc2=C1c1sc(=S)n(C2CC(=O)N(c3ccc(Cl)cc3)C2=O)c1O` (stereo not given), the growth is 106% in [1]; 94.4% in [2]; 102% in [3]; 101% in [4]; 116% in assay [5]; 102% in assay [6]. Besides, the growth is 104% in assay [7], 101% in [8], 105% in assay [9] and 98.7% in assay [10].

Consider `CC(C)(C)c1cc(C(C)(C)c2ccccc2)cc(Cc2cc(C(C)(C)c3ccccc3)cc(C(C)(C)C)c2O)c1O`, for which the growth in [1] is 123%; in assay [2], 48%; in assay [3], 97.4%; in assay [4], 105%; in [5] it was 95.5%; in assay [6], 98.4%. For the same compound, the growth in assay [7] is 116%; in [8], 101%; in assay [9], 105%; in [10], 116%.

Turning to `CCNC(=O)Nc1ncccc1OCc1ccc(F)cc1`, the growth in assay [1] was 97.8%; in assay [2], 99.6%; in assay [3] it was 106%; in assay [4], 115%; in [5] it was 125%; in assay [6] it was 94.3%. Further, the growth in [7] was 97.8%; in [8], 102%; in [9], 102%; in [10], 109%.

On to `Cc1ccccc1SSc1ccccc1C`, for which the growth is 6.96% (active) in [1]; 99.1% in [2]; 104% in assay [3]; 82.7% in assay [4]; 73.8% in [5]; 95.2% in assay [6]. The growth in [7] is 80.3%; in [8], 104%; in assay [9], 105%; in [10], 85.2%.

As to `CCOC(=O)c1c(-c2ccc(C)cc2)c(C#N)c(=O)n(-c2cccc(C(F)(F)F)c2)c1N`, the growth in assay [1] is 108%; in assay [2], 97.8%; in assay [3] it was 99.4%; in [4] it was 97.9%; in assay [5], 101%; in assay [6] it was 97%. Further, the growth was 100% in assay [7], 97.2% in assay [8], 101% in [9] and 106% in assay [10].

As for `Cc1ccc(-c2nc3nc(-c4ccc(F)cc4)nc(N4CCCNCC4)c3o2)cc1`, the growth in [1] is -94.8% (active); in assay [2], -28.4% (active); in [3], -72.7% (active); in assay [4] it was -85.1% (active); in assay [5] it was -79.8% (active); in [6], -65.7% (active). Further, the growth in [7] was -86.3% (active); in [8], -97.9% (active); in assay [9], -72.2% (active); in assay [10], -86.6% (active).

As to `CCCCCO/N=C\c1c2c(O)c3c(O)c(C)c4c(c3c1O)C(=O)C(C)(O/C=C\C(OC)C(C)C(OC(C)=O)C(C)C(O)C(C)C(O)C(C)/C=C\C=C(\C)C(=O)N2)O4` (stereo not given), the growth in assay [1] is 36%; in assay [2], 17.6%; in assay [3], 41.2%; in [4], 31.4%; in [5] it was 36.6%; in assay [6], 31.2%. The growth was 7.23% (active) in [7], 37.3% in assay [8], 8.59% (active) in [9] and 28.2% in [10].

In the case of `Fc1ccccc1-c1cnn2cc(-c3ccccc3)cnc12`, the growth in assay [1] was 110%; in assay [2], 83.5%; in assay [3] it was 109%; in [4] it was 108%; in [5], 94.9%; in assay [6] it was 88.9%. Also, the growth in [7] is 98.2%; in assay [8] it was 103%; in assay [9], 110%; in assay [10] it was 105%.

On to `CN1C(=O)/C(=C/c2ccc(C(=O)Nc3ncc(Cc4ccccc4Cl)s3)cc2)SC1=S`, for which the growth was 73% in assay [1]; 71.8% in assay [2]; 62.2% in [3]; 56.7% in [4]; 69.1% in assay [5]; 80.9% in [6]. In addition, the growth in assay [7] is 58.4%; in assay [8], 77%; in assay [9], 89.3%; in assay [10], 42.1%.
